Only some compounds are listed: those with a hit (about 21% of all), similar ones and a draw of the others.
ClpP mod – qHTS Assay for Activators of ClpP | purified B. subtilis ClpP, FRET peptide cleavage, 20 min | Potency, µM (highest dose often 57.5 µM), without a hit: at the highest dose activity change, negative = active | 340,000 compounds, 1.9% hits | AID 651965, 2013; active = well fitted falling curve with a large enough effect; inconclusive = small, poorly fitted or top-dose-only effect; inactive = no such curve, though single readings can be large or run the other way; also: potency is read from the fitted curve at half-maximal effect; the source files actives as falling curves though it sought activators and does not explain the sign; nearly all actives have a fitted effect of over 65% in size
Target sequence (P80244 whole entry, looked up): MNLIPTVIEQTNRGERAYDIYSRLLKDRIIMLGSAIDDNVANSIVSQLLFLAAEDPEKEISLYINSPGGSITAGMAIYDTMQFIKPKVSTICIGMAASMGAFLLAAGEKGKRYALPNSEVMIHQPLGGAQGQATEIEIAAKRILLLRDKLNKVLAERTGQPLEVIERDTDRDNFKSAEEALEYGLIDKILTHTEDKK
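FRET quenching reversal measured ClpP activation: 10 microg/mL B. subtilis ClpP at pH 8 with the FRET-FV decapeptide, read at 430 nm after 320 nm excitation. The 20-min minus 0-min signal was scaled between DMSO/no-enzyme wells and ADEP (5.8 microM final).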
TDP1 cell CPT – DT40-hTDP1 cell growth loss with CPT; Potency, µM (top dose mostly 46.2 µM), inactives show at the top dose activity change, negative = growth inhibition, usual class: inhibitors; 420,000 compounds, 12% hits; chicken DT40 Tdp1-/-;hTDP1 cells + 20 nM CPT, ATP luminescence, 48 h; also: potency is read from the fitted curve at half-maximal effect; % is scaled to controls: 0 for no effect and ±100 for the full control effect; nearly all actives have a fitted effect of over 55% in size
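Cell growth measured by CellTiter-Glo luminescence after a minimum 48 h, 37 C compound exposure with 20 nM CPT in Tdp1-knockout DT40 cells stably expressing hTDP1, seeded 400/well; qHTS titration format.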
D3 antag – blocks the human D3 dopamine receptor; P35462; D3R cells, DiscoveRx beta-arrestin luminescence, antagonist mode; hits give low values; max response, negative = inhibition, %; 360,000 compounds, 2.5% hits; AID 652054; in the data active = max response below about -50%; inconclusive = no clear call, values can overlap the other calls; also: % is scaled to controls: 0 for no effect and ±100 for the full control effect
Target sequence (P35462 whole entry, looked up): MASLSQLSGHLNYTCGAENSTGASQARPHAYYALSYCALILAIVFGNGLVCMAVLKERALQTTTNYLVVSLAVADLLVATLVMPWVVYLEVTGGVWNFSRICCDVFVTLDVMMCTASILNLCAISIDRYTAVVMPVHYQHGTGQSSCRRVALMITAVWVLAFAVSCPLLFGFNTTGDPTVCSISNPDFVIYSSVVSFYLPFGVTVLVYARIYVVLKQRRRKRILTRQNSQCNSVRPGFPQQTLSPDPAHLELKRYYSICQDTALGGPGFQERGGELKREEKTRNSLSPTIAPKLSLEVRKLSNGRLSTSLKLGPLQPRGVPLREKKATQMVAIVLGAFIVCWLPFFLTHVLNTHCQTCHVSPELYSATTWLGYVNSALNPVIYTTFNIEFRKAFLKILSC
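Cells expressing the human receptor were seeded at 1500 cells/well, incubated overnight at 37 degrees C in 5% CO2, then exposed to library compounds with dopamine controls for 90 minutes at 37 degrees C before luminescent detection.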
TDP1 cell noCPT – qHTS for Inhibitors of human tyrosyl-DNA phosphodiesterase 1 (TDP1): qHTS in cells in absence of CPT | DT40 Tdp1-/- hTDP1 cells, no CPT, ATP luminescence, 48 h | Potency, µM (series often up to 46.2 µM), for inactives: top-dose activity change, negative = growth inhibition, actives largely listed as inhibitors | 420,000 compounds, 15% hits | AID 686978, 2013; also: potency is read from the fitted curve at half-maximal effect; % is scaled to controls: 0 for no effect and ±100 for the full control effect; nearly all actives have a fitted effect of over 55% in size
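Cells were dispensed at 400 per well, compounds added by pin tool, plates incubated ≥48 hr at 37 °C, then CellTiter-Glo added for 30 min at room temperature before luminescence reading. Line: DT40 Tdp1-/- complemented with hTDP1; camptothecin omitted.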
IL1B secr inh – inflammasome signaling inhibition, IL-1 beta readout. THP-1 LPS/ATP IL-1B secretion, AlphaLISA, 16 h; hits give low values. activity change, % at 57.5 µM. 360,000 compounds, 4.7% hits; in the data active = activity change below about -50%; inconclusive = mostly about -30% to -49%; also: % is scaled to controls: 0 for no effect and ±100 for the full control effect
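Secreted IL-1B measured by AlphaLISA bead assay after 16 h compound exposure of THP-1 cells; compounds (final up to 57.5 uM) added 1 h before LPS (250 ng/mL) and ATP (1.25 mM) stimulation; lower signal means less secretion.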
DRD3 agonist – agonists of human D3 dopamine receptor. max activation, %. 410,000 compounds, 0.58% hits. D3R DiscoveRx beta-arrestin cells, luminescence, 90 min; in the data active = max activation above about 30%; also: 0% is about no effect
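Cells at 1500/well, incubated overnight, then treated with pinned compounds (dopamine as control) for 90 min at 37 degrees C. DiscoveRx reagent added for 30 - 60 minutes at room temperature; luminescence read.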
An asterisk follows results filed as active; ? = inconclusive; . = no result given; [ ] = dose if it differs, or a comment. Unless noted, calls follow the shape of the dose curve; as a rule, active = well fitted inhibition curve with a large enough effect; inconclusive = small, poorly fitted or top-dose-only effect; inactive = flat fitted curve, though single readings scatter.

SMILES | ClpP mod | TDP1 cell CPT | D3 antag | TDP1 cell noCPT | IL1B secr inh | DRD3 agonist
COc1ccc(NC(=O)CSc2nnc(C3CC3)n2N)cc1 | 7.4% | 8.8% | 28.5 | -3.4% | 2.2 | -4.2
CCOC(=O)N1CCN(C(=O)CCN2C(=O)/C(=C\c3ccccc3OC)SC2=S)CC1 | 0.8% | 23.1µM* | -1.1 | 23.1µM* | 20.5 | -9.2
O=C(CSc1nnc(C2CCCCC2)n1-c1ccccc1)NCc1ccco1 | -1.6% | ? | -8.7 | 8.2µM* | -16.5 | 3.6
Cc1nc(-c2noc(-c3ccc(Cl)cc3)n2)c(C(F)(F)F)o1 | 0.9% | 12.9% | 19.1 | -5.0% | 3.4 | 0.7
CCCC(=O)Nc1ccc(C(=O)/C=C/c2ccc(SC)cc2)cc1 | -20.2% | 13µM* | -16.0 | 18.4µM* | 0.0 | -2.8
NS(=O)(=O)c1ccc(CCNCc2cc(Br)ccc2OCc2ccccc2)cc1 | 2.8% | 14.6µM* | 1.0 | 11.6µM* | -54.0* | 2.8
Cc1c(NC(=O)CSCc2c(F)cccc2Cl)c(=O)n(-c2ccccc2)n1C | . | 10.3% | 11.5 | -19.4% | -3.9 | 12.9
COc1ccc(S(=O)(=O)NCc2ccccn2)cc1NC(=O)c1ccc(Cl)cc1 | . | ? | ? | 16.4µM* | -13.5 | -14.3
COC(=O)C1=CO[C@@H](O[C@H]2OC(CO)C(O)C(O)C2O)C2C1CC(O)C2C (some centres not stated) | . | -2.8% | . | -0.7% | . | .
CCn1ccnc1C(O)(c1ccccc1)c1ccccc1 | -2.4% | 6.1% | 2.3 | 23.9% | -3.4 | 2.5
COc1ccccc1C(=O)N1CCOc2ccc(CN3CCN(Cc4ccccn4)CC3)cc2C1 | . | 2.2%[9.04 µM] | . | -4.3% | . | .
CC(=O)c1cccc(NC(=O)C2CCCN(c3nnc(-n4cccc4)s3)C2)c1 (configuration not stated) | 0.4% | ? | . | 16.4µM* | . | -3.3
CCCCn1c(N)c(N(CC(C)C)C(=O)c2cc(-c3ccco3)nc3ccccc23)c(=O)[nH]c1=O | -12.9% | -2.1% | 2.1 | -20.9% | -1.4 | 1.9
Cc1ccc(NC(=O)c2cc(N3C(=O)C=CC3=O)ccc2Cl)cc1C | 3.2% | 5.17µM* | -0.1 | 4.61µM* | -14.1 | -3.5
COc1cc(-c2noc(C)c2C(=O)NCCCn2ccnc2)cc(OC)c1OC | -6.7% | -1.0% | ? | -0.4% | 4.6 | -0.5
Cc1cccc(C)c1NC(=O)c1csc([C@@H]2O[C@H](CO)[C@H](O)[C@H](O)[C@H]2O)n1 | 0.4% | -0.4% | -10.0 | -1.7% | 43.3 | 5.1
Cc1ccc(CSc2nccc(-c3c(C)nc4ccccn34)n2)cc1 | -8.4% | ? | 27.2 | 16.4µM* | -12.2 | 7.0
CCN(C1CCCCC1)S(=O)(=O)c1cc(C)ccc1OC | 1.1% | ? | 0.4 | 18.4µM* | 1.5 | 5.7
CCOC(=O)c1cc(NC(=O)CC(C)(C)CC(=O)O)ccc1N1CCCCC1 | . | -5.0% | 7.9 | -11.6% | 27.9 | 7.2
CCN(CC)S(=O)(=O)c1ccc(C(=O)Nc2cc(S(=O)(=O)N3CCOCC3)ccc2O)cc1 | -1.2% | -22.4% | -6.0 | ? | 6.0 | 1.0
COc1ccc(-c2ccc(-c3nnn(CC(=O)N4CCOCC4)n3)cc2)cc1 | 15.8µM* | -12.3% | -16.1 | -12.7% | -0.6 | -2.8
Cc1ccc(C)c(NC(=O)CN(C)C(=O)C2CCN(C(=O)Nc3ccccc3)CC2)c1 | . | -1.4% | 8.5 | -16.1% | -16.4 | 4.2
O=c1[nH]c(SCc2cccc(Cl)c2)nc2c1CCC2 | 0.7% | -28.7% | . | -19.4% | . | 7.8
Cc1nn(Cc2c(F)c(F)c(F)c(F)c2F)c(C)c1NC(=O)c1ccc(COc2cc(Cl)ccc2Cl)cc1 | 1.6% | ? | 0.0 | ? | 19.6 | 0.2
COc1ccc(-c2nc(CN3CCN(c4ncnc5ccccc45)CC3)c(C)o2)c(OC)c1 | -2.9% | 8.2µM* | 30.9 | 5.8µM* | ? | 1.0
SMILES | ClpP mod | TDP1 cell CPT | D3 antag | TDP1 cell noCPT | IL1B secr inh | DRD3 agonist
Cc1ccc(N2CCN(CC(O)COc3cccc(C)c3)CC2)cc1 (configuration not stated) | 0.0% | 23.1µM* | ? | ? | 2.6 | 1.1
c1ccc2c(NCC3CCCO3)nc(N3CCOCC3)nc2c1 (configuration not stated) | 3.4% | -4.1% | -3.3 | 1.5% | 11.2 | 3.0
Cc1ccc(NC(=S)NCCCN2CCOCC2)cc1C | -1.2% | -0.2% | -19.8 | -25.6% | 12.9 | -19.2
COc1ccccc1/C=C/C(=O)N1CCOCC1 | -23.3% | -11.1% | -3.9 | -5.6% | 14.4 | -2.8
Cc1cccc2nc(CSC(=N)N)c(Br)n12 | -0.1% | ? | -7.1 | ? | -67.9* | 13.3
CC1(c2cc([N+](=O)[O-])cc([N+](=O)[O-])c2)CC(C)(C)N(C(=O)c2ccccc2)c2ccccc21 (configuration not stated) | 0.3% | 23.1µM* | 9.0 | 16.4µM* | 0.3 | 0.2
CCOc1ccccc1NC(=O)CCNC(=O)Cn1ccc2ccccc2c1=O | . | -14.2% | 4.4 | -11.9% | -18.6 | 0.7
O=C(O)c1cc(C(=O)O)cc(N2C(=O)CSC2=S)c1 | -12.5% | 4.1% | 0.9 | 24.7% | 0.0 | 4.3
CC(CO)NS(=O)(=O)c1cc(Cl)ccc1F (configuration not stated) | 0.9% | 13.8% | -14.2 | -14.5% | 22.6 | -3.7
C=CCn1c(COc2cccc(C)c2C)nnc1SCC(=O)N1CCN(c2ccccc2)CC1 | -2.2% | ? | -9.1 | ? | -54.9* | -3.3
CCOC(=O)Cn1nnc2c(sc3nc4c(c(-c5ccc(Cl)cc5)c32)CCC4)c1=O | -0.1% | ? | 23.8 | 16.4µM* | 5.9 | -1.5
CCOc1ccccc1N1CCN(Cc2c(C)n(C)n(-c3ccccc3)c2=O)CC1 | . | 12.4% | 0.8 | 37.9% | 1.7 | -2.9
O=C(CSc1ncnc2c1cnn2-c1ccccc1)Nc1ccc2c(c1)OCO2 | 11.0% | -58.0% | -1.5 | -49.1% | -5.0 | 5.7
Cn1c2ccccc2c2cc(/C=N/NC(=O)c3ccc(N)cc3)ccc21 | 3.6% | ? | -4.5 | 18.4µM* | ? | -13.8
Cc1cc(C)cc(OCCCn2c(CCNC(=O)C3CCCCC3)nc3ccccc32)c1 | 1.6% | 11.6µM* | . | 14.6µM* | . | -16.7
COc1cc(NC(=O)c2ccc(C)cc2C)ccc1NC(=O)c1cccs1 | -1.8% | -7.0% | -10.1 | -17.3% | -63.0* | 21.6
